Inconclusive results are not listed. Active and inactive are the calls of the source. Unless noted, the call rests on the fitted dose curve; in most records, active means well fitted curve in either direction with a large enough effect (not every such curve was filed as active); inconclusive means small, poorly fitted or top-dose-only effect, or another doubt; inactive means flat fitted curve, though single readings scatter.
How the values were obtained:
[1] = target: Lysosomal acid glucosylceramidase (Homo sapiens) (UniProt P04062); assay: Glucocerebrosidase-p2 (AID 348; in the data active means potency below about 10 µM; further: potency means the concentration at half of the fitted maximal effect); conditions: purified GBA, blue fluorogenic substrate, 40 min
How it was run: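 Compounds titrated from 0.6 nM upwards against 0.2 nM enzyme in pH 5.9 citric acid/KH2PO4, taurocholate, tween-20; blue fluorogenic substrate 80 uM, 40 min room temperature, stopped and read Ex 365/Em 440 for AC50.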

[2] = AP1 Signaling Pathway (AID 357); conditions: ME-180 AP-1-bla reporter, EGF-induced, beta-lactamase ratio, 5 h; at 7.69 µM (top of the series) unless noted; further: on the % scale 0 is the no-effect control and ±100 the full control effect
How it was run: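 AP-1-bla ME-180 cells with beta-lactamase reporter under AP-1 response element, stimulated with EC50 EGF; compounds titrated, 5 hours at 37 degrees Celsius. CCF4 read at 460/530 nm ratio; positive and negative modulators judged by AC50.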

[3] = NFAT Signaling Pathway (AID 444); conditions: Jurkat NFAT-bla M1, carbachol, beta-lactamase ratio, 5 h; at 7.69 µM (top of the series) unless noted;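 further: carbachol stimulus at about its EC50 of 1 µM final; on the % scale 0 is the no-effect control and ±100 the full control effect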
How it was run: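 Read-out: CCF4 FRET ratio (460 nm/530 nm) after 1 h RT dye loading, used for %activity and AC50 from titration series. Cells: Jurkat NFAT-β-lactamase/M1 line, treated with compound plus 1 uM carbachol for 5 h, 37 °C.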

[4] = Stat Signaling Pathway (AID 446); conditions: ME-180 SIE beta-lactamase reporter, IL-6 stimulated, 5 h; at 7.69 µM (top of the series) unless noted;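 further: ME-180 cervical cancer cells given 40 pM IL-6 alongside compound; SIE-controlled beta-lactamase reporter measured as 460/530 nm FRET emission ratio; on the % scale 0 is the no-effect control and ±100 the full control effect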
How it was run: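 Reporter line: ME-180 cervical carcinoma, SIE-beta-lactamase. Treatment: compound with 40 pM IL-6, 5 hrs, 37 C, in low-serum OPTI-MEM with 10 mM HEPES pH 7.3. Detection: 460/530 nm fluorescence.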

[5] = target: Glucocorticoid receptor (Homo sapiens) (UniProt P04150); assay: GR-GFP Redistribution (AID 450;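 active means compounds whose dose series gives a full or clear partial fitted curve of increased nuclear translocation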; further: potency means the concentration at half of the fitted maximal effect); conditions: U2OS GR-GFP nuclear translocation, laser cytometry, 2 h
[6] = target: Glucocorticoid receptor (Homo sapiens) (UniProt P04150); assay: GR-EFC Redistribution (AID 451; calls by dose curve; further: potency means the concentration at half of the fitted maximal effect); conditions: CHO-K1 GR-EFC translocation, beta-gal luminescence, 2 h
How it was run: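 Translocation of GR-ED fusion to nuclear EA restores b-gal, read by luminescence after 1 h room-temperature detection. Engineered CHO-K1 biosensor cells, 1,000/well, exposed 2 h at 37 C to titrations up to 46 uM final.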

[7] = target: Mitogen-activated protein kinase 10 (Mus musculus) (UniProt Q61831); assay: JNK3 AlphaScreen Assay (AID 530);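 further: kinase came from lysate of stimulated human HepG2 cells; signal reports phosphorylation of biotinylated GST-cJun 1-79 at Ser73 with 10 µM ATP; on the % scale 0 is the no-effect control and ±100 the full control effect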
How it was run: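 Room-temperature AlphaScreen kinase assay; pre-activated HepG2 lysate as JNK3 source, biotin-GST-cJun(1-79) substrate, 10 uM ATP, compound 15 min preincubation.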

[8] = target: 3',5'-cyclic-AMP phosphodiesterase 4B (Homo sapiens) (UniProt Q07343); assay: qHTS Assay for Inhibitors of PDE-IV (AID 607; active means well fitted activation curve with a large enough effect in the main read-out, with a control signal flat, not every such curve was filed as active; further: % of control where 0% means no effect)
How it was run: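 Cell-based read-out of cAMP via a modified cyclic nucleotide-gated channel and membrane potential dye (535/590 nm) in HEK293 cells expressing PDE4 endogenously. Compounds tested up to 22.9 uM final; 100 uM RO 20-1724 reference.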

[9] = qHTS Assay for Lipid Storage Modulators (AID 1519; calls by dose curve); conditions: Drosophila S3 cells, BODIPY lipid droplet/cell ratio, laser cytometry, cells loaded with oleic acid; for activity change, negative = inhibition: at 57.5 µM (top of the series)
How it was run: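 Cells seeded at 5,000 per well were treated with compounds over a concentration series and loaded with oleic acid (400 uM, as added). Lipid droplet fluorescence (488 nm excitation, 500-530 nm channel) was read by laser-scanning cytometry and normalized to 20 uM Triacsin C.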

[10] = target: Dual specificity protein kinase CLK4 (Homo sapiens) (UniProt Q9HAZ1); assay: qHTS Assay for Inhibitors of CDC-like Kinase 4 (Kinase-Glo Assay) (AID 1770; active means well fitted curve in the direction sought with a large enough effect; an effect the other way counts as inactive or inconclusive; further: nearly all actives have a fitted effect of over 65% in size; further: potency means the concentration at half of the fitted maximal effect)
How it was run: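 Luminescent ATP-depletion read-out (Kinase-Glo) after 4.5 h room-temperature reaction of Clk4 (25 nM final) with RS peptide (100 uM) and ATP (1 uM), pH 7.5 Tris buffer with MgCl2 and DTT.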

[11] = target: Dual specificity protein kinase CLK4 (Homo sapiens) (UniProt Q9HAZ1); assay: qHTS Assay for Inhibitors of CDC-like Kinase 4 (ADP-FP Assay) (AID 1795; active means well fitted curve in the direction sought with a large enough effect; an effect the other way counts as inactive or inconclusive;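 further: recombinant human CLK4 phosphorylating RS repeat peptide at 1 µM ATP; on the % scale 0 is the no-effect control and ±100 the full control effect; nearly all actives have a fitted effect of over 60% in size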)
How it was run: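 Kinase activity was measured as ADP production using Transcreener orange tracer (4 nM) and ADP antibody (1 ug/mL) fluorescence polarization, with ADP calculated from a calibration curve. The 1 h reaction contained 6.25 nM Clk4, 1 uM ATP and 100 uM RS peptide at pH 7.5 with Mg2+.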

[12] = target: Ubiquitin carboxyl-terminal hydrolase 1 (Homo sapiens) (UniProt O94782); assay: Inhibitors of USP1/UAF1: Pilot qHTS (AID 504865; active means well fitted curve in the direction sought with a large enough effect; an effect the other way counts as inactive or inconclusive;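 further: rhodamine fluorescence freed from ubiquitin-rhodamine substrate followed over time; top concentration of the series differs between compounds; on the % scale 0 is the no-effect control and ±100 the full control effect; nearly all actives have a fitted effect of over 35% in size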)
How it was run: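 Deubiquitinase activity followed as kinetic rhodamine fluorescence release from 150 nM Ub-Rho. 1 nM USP1/UAF1 with compound, after 15 min room-temperature preincubation, in HEPES pH 7.8 buffer containing TCEP, EDTA, BSA and Tween-20.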

[13] = Primary qHTS for small molecule stabilizers of the endoplasmic reticulum resident proteome: Secreted ER Calcium Modulated Protein (SERCaMP) assay (AID 1508630; active means well fitted curve in the direction sought with a large enough effect; an effect the other way counts as inactive or inconclusive; further: on the % scale 0 is the no-effect control and ±100 the full control effect)
How it was run: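 GLuc-SERCaMP-expressing SH-SY5Y cells, pretreated 16 h with compound, are challenged with thapsigargin to empty ER calcium stores; after 4 h, coelenterazine is added directly to the medium and luminescence is imaged.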

[14] = target: Cytochrome P450 1A2 (Homo sapiens) (UniProt P05177); assay: p450-cyp1a2 (AID 410; calls by dose curve; further: potency means the concentration at half of the fitted maximal effect)
How it was run: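 Inhibition was calculated relative to 57 uM furafylline (full inhibition). The reaction used human CYP1A2 at 20nM with Luciferin-ME at its Km, 100uM, driven by an NADPH-regenerating system for 60 min at room temperature.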

[15] = target: Dual specificity protein kinase CLK4 (Homo sapiens) (UniProt Q9HAZ1); assay: qHTS Assay for Inhibitors of CDC-like Kinase 4 (ADP-Glo Assay) (AID 1771; active means well fitted curve in the direction sought with a large enough effect; an effect the other way counts as inactive or inconclusive; further: nearly all actives have a fitted effect of over 70% in size; further: potency means the concentration at half of the fitted maximal effect)
How it was run: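 Kinase reaction: Clk4 at 25 nM, RS repeat peptide substrate at 100 uM, ATP at 1 uM, 1 hr, room temperature. Product ADP detected as luciferase signal via ADP-Glo.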

[16] = target: Cytochrome P450 3A4 (Homo sapiens) (UniProt P08684); assay: qHTS Assay for Activators of Cytochrome P450 3A4 (AID 885; active means well fitted curve in the direction sought with a large enough effect; an effect the other way counts as inactive or inconclusive; further: nearly all actives have a fitted effect of over 65% in size)
How it was run: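 Signal was normalized against complete inhibition by 57 uM ketoconazole. The reaction used 20nM CYP3A4 with 25uM Luciferin-PPXE, 10-min compound preincubation and a 60-min NADPH-supported step at RT.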

[17] = target: Cytochrome P450 3A4 (Homo sapiens) (UniProt P08684); assay: qHTS Assay for Inhibitors and Substrates of Cytochrome P450 3A4 (AID 884; active means well fitted curve in the direction sought with a large enough effect; an effect the other way counts as inactive or inconclusive; further: potency means the concentration at half of the fitted maximal effect; nearly all actives have a fitted effect of over 50% in size)
How it was run: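 20 nM human CYP3A4 with 25 uM Luciferin-PPXE (at KM) in 200 mM KPO4, preincubated 10 min with compound; NADPH regeneration started a 60 min RT reaction. Luciferin detected by luminescence, normalized to 57 uM ketoconazole as full inhibition.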

[18] = measured here: cell count channel max response
[19] = measured here: lipid channel max response

Sequence of Glucocorticoid receptor (Homo sapiens) (P04150 whole entry, looked up, the tested form may be a part): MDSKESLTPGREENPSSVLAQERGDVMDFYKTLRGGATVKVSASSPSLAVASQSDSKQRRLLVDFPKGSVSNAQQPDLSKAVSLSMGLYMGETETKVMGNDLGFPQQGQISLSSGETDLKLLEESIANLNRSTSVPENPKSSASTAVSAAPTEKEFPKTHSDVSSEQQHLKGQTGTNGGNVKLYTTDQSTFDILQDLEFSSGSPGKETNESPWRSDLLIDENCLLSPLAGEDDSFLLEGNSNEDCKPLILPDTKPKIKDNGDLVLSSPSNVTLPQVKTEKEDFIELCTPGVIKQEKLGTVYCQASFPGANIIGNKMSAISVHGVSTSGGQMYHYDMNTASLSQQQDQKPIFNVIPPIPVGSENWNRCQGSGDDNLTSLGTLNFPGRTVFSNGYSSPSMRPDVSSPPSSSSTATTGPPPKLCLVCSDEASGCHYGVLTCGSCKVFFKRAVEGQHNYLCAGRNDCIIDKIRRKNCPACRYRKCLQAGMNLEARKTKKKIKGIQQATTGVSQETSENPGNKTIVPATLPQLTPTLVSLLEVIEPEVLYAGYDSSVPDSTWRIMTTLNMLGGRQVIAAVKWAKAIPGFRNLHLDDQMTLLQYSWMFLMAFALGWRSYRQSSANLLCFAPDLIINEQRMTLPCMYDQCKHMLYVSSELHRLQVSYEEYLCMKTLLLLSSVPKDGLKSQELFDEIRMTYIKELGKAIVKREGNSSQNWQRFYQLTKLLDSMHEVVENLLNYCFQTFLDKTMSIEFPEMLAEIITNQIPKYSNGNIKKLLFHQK
Sequence of Ubiquitin carboxyl-terminal hydrolase 1 (Homo sapiens) (O94782 whole entry, looked up): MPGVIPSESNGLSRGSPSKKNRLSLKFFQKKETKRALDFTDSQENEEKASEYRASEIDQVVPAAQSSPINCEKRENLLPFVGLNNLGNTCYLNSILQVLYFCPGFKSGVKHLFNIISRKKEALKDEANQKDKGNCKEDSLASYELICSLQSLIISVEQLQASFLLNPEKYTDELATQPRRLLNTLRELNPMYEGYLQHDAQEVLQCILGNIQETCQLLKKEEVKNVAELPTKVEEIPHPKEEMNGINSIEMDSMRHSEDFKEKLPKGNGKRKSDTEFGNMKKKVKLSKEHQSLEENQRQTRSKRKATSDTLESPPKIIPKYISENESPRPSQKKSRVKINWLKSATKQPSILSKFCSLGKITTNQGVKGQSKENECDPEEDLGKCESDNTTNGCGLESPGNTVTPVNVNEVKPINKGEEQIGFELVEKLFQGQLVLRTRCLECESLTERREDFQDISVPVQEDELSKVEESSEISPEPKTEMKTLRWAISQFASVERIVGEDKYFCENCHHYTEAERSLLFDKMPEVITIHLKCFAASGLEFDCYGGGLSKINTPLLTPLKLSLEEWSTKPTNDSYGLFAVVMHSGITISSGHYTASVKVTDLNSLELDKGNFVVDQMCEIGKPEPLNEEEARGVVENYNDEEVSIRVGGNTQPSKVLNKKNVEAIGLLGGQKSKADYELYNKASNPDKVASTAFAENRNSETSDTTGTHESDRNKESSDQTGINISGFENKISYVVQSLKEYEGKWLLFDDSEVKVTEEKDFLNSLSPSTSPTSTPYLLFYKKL
Sequence of Cytochrome P450 3A4 (Homo sapiens) (P08684 whole entry, looked up): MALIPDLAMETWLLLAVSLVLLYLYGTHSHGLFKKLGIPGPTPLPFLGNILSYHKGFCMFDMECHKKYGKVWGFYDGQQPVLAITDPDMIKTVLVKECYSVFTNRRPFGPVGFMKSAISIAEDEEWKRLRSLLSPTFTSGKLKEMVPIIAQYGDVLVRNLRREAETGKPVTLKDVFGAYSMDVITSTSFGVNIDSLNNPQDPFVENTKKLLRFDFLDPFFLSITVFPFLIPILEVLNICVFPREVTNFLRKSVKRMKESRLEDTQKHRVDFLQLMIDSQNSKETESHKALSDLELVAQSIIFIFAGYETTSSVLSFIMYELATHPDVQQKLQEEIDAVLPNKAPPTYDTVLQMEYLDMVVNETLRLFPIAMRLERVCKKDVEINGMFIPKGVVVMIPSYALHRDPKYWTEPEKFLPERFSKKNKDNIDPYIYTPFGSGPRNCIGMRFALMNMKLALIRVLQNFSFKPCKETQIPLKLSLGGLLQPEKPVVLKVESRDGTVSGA
Sequence of Dual specificity protein kinase CLK4 (Homo sapiens) (Q9HAZ1 whole entry, looked up): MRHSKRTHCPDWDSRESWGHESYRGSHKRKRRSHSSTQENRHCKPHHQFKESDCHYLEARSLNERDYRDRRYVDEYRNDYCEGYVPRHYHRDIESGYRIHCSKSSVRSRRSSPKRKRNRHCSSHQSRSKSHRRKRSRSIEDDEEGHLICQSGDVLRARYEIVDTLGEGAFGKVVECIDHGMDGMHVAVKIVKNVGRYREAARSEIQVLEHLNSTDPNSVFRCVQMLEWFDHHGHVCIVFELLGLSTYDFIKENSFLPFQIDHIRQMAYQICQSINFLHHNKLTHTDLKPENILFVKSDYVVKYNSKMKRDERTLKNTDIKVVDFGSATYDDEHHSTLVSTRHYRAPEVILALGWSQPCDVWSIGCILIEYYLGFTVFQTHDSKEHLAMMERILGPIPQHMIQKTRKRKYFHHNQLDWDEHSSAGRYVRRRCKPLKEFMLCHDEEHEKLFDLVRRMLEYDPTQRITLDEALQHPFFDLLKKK
Sequence of Lysosomal acid glucosylceramidase (Homo sapiens) (P04062 whole entry, looked up): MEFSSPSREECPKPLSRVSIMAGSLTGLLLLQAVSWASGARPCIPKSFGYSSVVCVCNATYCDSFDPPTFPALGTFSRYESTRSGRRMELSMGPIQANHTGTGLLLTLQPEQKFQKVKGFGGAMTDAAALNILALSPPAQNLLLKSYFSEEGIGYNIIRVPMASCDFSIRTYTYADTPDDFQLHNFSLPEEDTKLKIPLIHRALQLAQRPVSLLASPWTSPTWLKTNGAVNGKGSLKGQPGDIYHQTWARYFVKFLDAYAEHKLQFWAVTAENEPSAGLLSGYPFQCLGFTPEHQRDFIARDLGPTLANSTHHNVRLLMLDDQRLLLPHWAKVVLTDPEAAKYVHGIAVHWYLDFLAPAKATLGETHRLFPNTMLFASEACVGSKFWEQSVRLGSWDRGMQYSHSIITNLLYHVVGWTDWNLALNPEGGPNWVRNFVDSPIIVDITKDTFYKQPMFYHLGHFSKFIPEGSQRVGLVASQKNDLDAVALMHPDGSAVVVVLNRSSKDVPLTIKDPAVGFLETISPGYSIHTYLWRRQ
Sequence of 3',5'-cyclic-AMP phosphodiesterase 4B (Homo sapiens) (Q07343 whole entry, looked up): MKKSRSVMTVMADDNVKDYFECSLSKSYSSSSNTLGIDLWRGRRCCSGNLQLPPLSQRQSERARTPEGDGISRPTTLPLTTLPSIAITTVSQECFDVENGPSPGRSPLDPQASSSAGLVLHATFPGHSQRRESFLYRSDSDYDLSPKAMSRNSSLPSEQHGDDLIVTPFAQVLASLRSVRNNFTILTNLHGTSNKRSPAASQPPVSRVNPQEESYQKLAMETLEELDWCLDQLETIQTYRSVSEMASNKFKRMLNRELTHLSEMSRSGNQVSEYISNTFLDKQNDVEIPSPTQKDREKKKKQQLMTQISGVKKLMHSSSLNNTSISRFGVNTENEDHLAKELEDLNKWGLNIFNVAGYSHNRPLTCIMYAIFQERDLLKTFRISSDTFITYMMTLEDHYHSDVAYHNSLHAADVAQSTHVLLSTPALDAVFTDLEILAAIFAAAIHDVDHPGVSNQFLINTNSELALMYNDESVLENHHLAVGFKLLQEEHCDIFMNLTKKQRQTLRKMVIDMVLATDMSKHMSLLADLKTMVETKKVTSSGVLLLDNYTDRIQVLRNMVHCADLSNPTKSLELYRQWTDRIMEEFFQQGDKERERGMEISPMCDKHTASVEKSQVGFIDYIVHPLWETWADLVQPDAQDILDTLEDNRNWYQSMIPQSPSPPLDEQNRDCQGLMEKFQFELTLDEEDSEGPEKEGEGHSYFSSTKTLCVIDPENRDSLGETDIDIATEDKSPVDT
Sequence of Cytochrome P450 1A2 (Homo sapiens) (P05177 whole entry, looked up): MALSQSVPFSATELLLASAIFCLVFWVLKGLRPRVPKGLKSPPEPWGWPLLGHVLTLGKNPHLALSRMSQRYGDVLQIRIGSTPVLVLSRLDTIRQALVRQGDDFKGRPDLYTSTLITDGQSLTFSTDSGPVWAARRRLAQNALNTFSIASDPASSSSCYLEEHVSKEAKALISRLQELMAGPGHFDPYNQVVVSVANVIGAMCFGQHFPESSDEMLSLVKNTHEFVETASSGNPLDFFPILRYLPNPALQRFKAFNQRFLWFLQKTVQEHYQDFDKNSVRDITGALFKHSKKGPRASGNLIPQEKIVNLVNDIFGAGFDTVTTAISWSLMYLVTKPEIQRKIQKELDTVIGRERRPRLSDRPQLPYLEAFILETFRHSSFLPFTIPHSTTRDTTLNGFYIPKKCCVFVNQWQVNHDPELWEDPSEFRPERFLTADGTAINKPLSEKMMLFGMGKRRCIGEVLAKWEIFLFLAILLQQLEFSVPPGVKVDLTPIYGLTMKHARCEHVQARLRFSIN

Compound	Potency [1]	activity change, negative = inhibition [2]	activity change, negative = inhibition [3]	activity, negative = inhibition [4]	Potency [5]	Potency [6]	outcome [7]	Potency [8]	activity change, negative = inhibition [9]	max response [9, 18] [%]	max response [9, 19] [%]	Potency [10]	Potency [11]	Potency [12]	Potency [13]	Potency [14]	Potency [15]	Potency [16]	Potency [17]
COCCn1c(=O)cnc2cnc(N3CCN(C)CC3)nc21	> 11.4 µM (inactive)	-13.3% (inactive)	-29.3% (inactive)	-12.7% (inactive)	> 9.22 µM (inactive)	> 46 µM (inactive)	inactive	inactive	0.388% (inactive)	4.53	3.72	inactive	inactive	inactive	inactive				
CC(=O)NCCNc1cc(-c2ccccc2C(F)(F)F)ncn1	> 11.4 µM (inactive)	9.07% (inactive)	15.3% (inactive)	6.62% (inactive)	> 46 µM (inactive)	> 46 µM (inactive)	inactive	inactive	0.0704% (inactive)	5.19	3.95		inactive		inactive	25.1 µM (active)	inactive		
COc1cccc(Nc2ncc3nc(CCc4ccccc4)c(=O)n(C)c3n2)c1	> 11.4 µM (inactive)		21.6% (inactive)	-7.18% (inactive)	> 9.22 µM (inactive)	> 46 µM (inactive)	inactive		-10% (inactive)	27.3	12.3	inactive	inactive	inactive	inactive				
CCNc1ncc2nc(-c3cn(C)c4ccccc34)c(=O)n(-c3ccccc3)c2n1	> 11.4 µM (inactive)	2.53% (inactive)	3.22% (inactive)	-9.31% (inactive)		> 46 µM (inactive)	inactive		-0.273% (inactive)	19.3	17.5	20 µM (active)			inactive	15.8 µM (active)		inactive	
COCCn1c(=O)c(C)nc2cnc(Oc3ccccc3)nc21	> 11.4 µM (inactive)	-9.67% (inactive)	-4.22% (inactive)	-12.4% (inactive)	> 9.22 µM (inactive)		inactive	inactive	4.7% (inactive)	23.5	27.5	inactive	inactive	inactive	inactive			inactive	
c1csc(CNc2cc(-c3ccoc3)ncn2)c1	> 11.4 µM (inactive)	-0.901% (inactive)	-2.52% (inactive)	3.9% (inactive)	> 46 µM (inactive)	> 46 µM (inactive)	inactive	inactive	5.83% (inactive)	26.5	29.6		inactive	inactive	inactive	2 µM (active)	35.5 µM (active)	inactive	
CC(=O)NCCNc1cc(-c2ccccc2C)ncn1	> 11.4 µM (inactive)	12% (inactive)		16.5% (inactive)	> 46 µM (inactive)	> 46 µM (inactive)	inactive	inactive	3.34% (inactive)	16.2	17.3	inactive	inactive	inactive	inactive	15.8 µM (active)			
Fc1ccc(Nc2ccnc(-c3ccoc3)n2)cc1	> 11.4 µM (inactive)	-6.54% (inactive)	6.01% (inactive)	8.8% (inactive)	> 46 µM (inactive)	> 46 µM (inactive)	inactive	inactive	8.99% (inactive)	9.29	17.6			inactive	inactive	1 µM (active)	inactive	inactive	7.94 µM (active)
Cn1c(=O)c(-c2ccc(Cl)cc2)nc2cnc(Nc3ccccc3)nc21	> 11.4 µM (inactive)	-22.9% (inactive)	-8.39% (inactive)	-6.29% (inactive)	> 9.22 µM (inactive)	> 46 µM (inactive)	inactive	inactive	-14.5% (inactive)	23.4	-1.32		inactive	inactive	inactive		inactive		
CN(C)C(=O)c1ccc(-c2nc(NC3CCNCC3)c3ccccc3n2)cc1	> 11.4 µM (inactive)	7.64% (inactive)	12.4% (inactive)	11.2% (inactive)	> 46 µM (inactive)	> 46 µM (inactive)	inactive	inactive	4.99% (inactive)	14.8	18.3		inactive	inactive	inactive	20 µM (active)			
Cc1noc(C)c1-c1cc(Nc2ccccc2)ncn1	> 11.4 µM (inactive)	-11.6% (inactive)	-3.87% (inactive)	-5.08% (inactive)	> 46 µM (inactive)	> 46 µM (inactive)	inactive		4.92% (inactive)	15.2	17.9		inactive	inactive	inactive	1.26 µM (active)			
c1ccc2c(NC3CCNCC3)nc(-c3ccoc3)nc2c1	> 11.4 µM (inactive)	8.91% (inactive)	5.13% (inactive)	7% (inactive)	> 46 µM (inactive)	> 46 µM (inactive)	inactive		0.038% (inactive)	5.08	2.41			inactive	inactive	15.8 µM (active)	inactive		
CN(C)C(=O)c1ccc(-c2cncnc2NC2CCNCC2)cc1	> 11.4 µM (inactive)	7.68% (inactive)	9.18% (inactive)	15.4% (inactive)	> 46 µM (inactive)	> 46 µM (inactive)	inactive	inactive	3.5% (inactive)	11.8	12.7		inactive	inactive	inactive		inactive		
